# Measurements published in PubChem BioAssay (EPA / NIEHS).
# Calls of active or inactive are those of the source. How the source made its calls: active means hit-call score of the fitted dose curve at least 0.9, where 1 is the maximum; inactive means score below 0.9.
# Experiment: APR_HepG2_MitoticArrest_1hr: Apredica 1-hour HepG2 Assay for Mitotic Arrest (AID 2282672)
# Conditions: high-content imaging, actives raise or lower the signal
# Method: APR_HepG2_1hr is a cell-based, multiplexed-readout assay that uses HepG2, a human liver cell line, with measurements taken at 1 hour after chemical dosing in a 384-well plate.APR_HepG2_MitoticArrest_1hr is one of 10 assay component(s) measured or calculated from the APR_HepG2_1hr assay. It is designed to make measurements of cell phenotype, a form of morphology reporter, as detected with fluorescence intensity signals by HCS Fluorescent Imaging technology.Data from the assay component APR_HepG2_MitoticArrest_1hr was analyzed into 1 assay endpoint. This assay endpoint, APR_HepG2_MitoticArrest_1hr, was analyzed with bidirectional fitting relative to DMSO as the negative control and baseline of activity. Using a type of morphology reporter, measures of protein for gain or loss-of-signal activity can be used to understand the signaling at the pathway-level as they relate to the gene . Furthermore, this assay endpoint can be referred to as a primary readout, because this assay has produced multiple assay endpoints where this one serves a signaling function. To generalize the intended target to other relatable targets, this assay endpoint is annotated to the cell cycle intended target family, where the subfamily is arrest.
# Cells were treated with dimethyl sulfoxide (DMSO) as a solvent control at a final concentration of 0.5% v/v or with compounds in DMSO with a resulting final DMSO concentration of 0.5% v/v. Compound treatment was done at concentrations of 0.39, 0.78, 1.56, 3.12, 6.24, 12.5, 25, 50, 100, and 200 uM in duplicate on each plate. Cells were treated with compounds for 1, 24, or 72 hr. Carbonyl […] m-chloro-phenylhydrazone (CCCP) and taxol were used as positive controls for mitochondrial function and cytoskeletal stability, respectively; DMSO served as the negative control for this experiment. Cells were fixed by the direct addition of 50 uL formaldehyde in Hank's Balanced Salt Solution (HBSS) to a final concentration of 3.7%. After incubation in the fixation medium for 30 min at room temperature (293-298 K), cells were rinsed twice with HBSS and treated with cell permeabilization buffer (16 uL of 0.5% Triton X-100) for 10 min at room temperature (293-298 K) before labeling. For mitochondrial membrane potential and mitochondrial measurements, pre-fixed cells were incubated with 50 uL of MitoTracker Red CMXRos (Invitrogen) at a concentration of 250 nM for 30 min before fixation. In the remaining cases, post-fixed cells were labeled by incubation with a multiplexed mixture of primary antibodies in HBSS for 60 min at room temperature (293-298 K) to detect immunoreactivity of c-Jun (1:500), phospho-histone H3 (1:100), phospho-histone H2A.x (1:200), p53 (1:400), alpha-tubulin (1:200) and Hoechst 33342 (2 ug/mL). Cells were labeled for multiplexed imaging on two separate plates: a) Hoechst 33342, MitoTracker Red, phospho-histone H3, and alpha-tubulin, and b) Hoechst 33342, phospho-histone H2A.x, and c-Jun. A final rinse with HBSS (50 uL) was performed before analysis. The primary and secondary antibodies for the proteins were phospho-histone H3 (rabbit anti-phospho-histone H3 and FITC-donkey anti-rabbit IgG), phospho-histone H2A.x (mouse anti-phospho-histone H2A.x and FITC-donkey anti-mouse IgG), c-Jun (rabbit anti-phospho-c-Jun and Cy3-donkey anti-rabbit IgG), p53 (sheep anti-p53 and Cy5-donkey anti-sheep IgG), alpha-tubulin (mouse anti-alpha-tubulin and Cy5-donkey anti-mouse IgG). These antibodies are available as the CellCiphr HepG2 assay kit (Millipore).Digital images of each well were captured using a Cellomics ArrayScan VTI (Thermo Scientific Cellomics) (0.8 NA objective, 0.63x optical coupler, and XF-93 filter set) at 20x magnification. The images were acquired using the autofocus feature of the ArrayScan instrument, which entails the following steps. First, the camera focuses on channel 1 (Hoechst 33342), where nuclei are identified. Second, a Z offset of 1 um is used for capturing mitochondria (MitoTracker Red). […]
row,Compound,outcome
1,CCCOC(=O)NCCCN(C)C,inactive
2,c1ccc(Nc2ccccc2)cc1,inactive
3,CCCOC(=O)c1ccc(C(=O)OCCC)nc1,inactive
4,CCOC(=O)C(C)Oc1ccc(Oc2cnc3cc(Cl)ccc3n2)cc1 (stereo not given),inactive
5,COCCO,inactive
6,CCOC(=O)COc1cc(-n2ncc(C(F)(F)F)c(C)c2=O)c(F)cc1Cl,inactive
7,CCCCCCC(C)OC(=O)COc1nc(F)c(Cl)c(N)c1Cl (stereo not given),inactive
8,O=C(O)C1(C(=O)Nc2ccc(Cl)cc2Cl)CC1,inactive
9,N#CSCSc1nc2ccccc2s1,inactive
10,CCCCOC(=O)C(C)Oc1ccc(Oc2ccc(C(F)(F)F)cn2)cc1 (stereo not given),inactive
11,CCOC(=O)[C@H](C)Oc1ccc(Oc2nc3ccc(Cl)cc3o2)cc1,inactive
12,COc1nc(C)nc(NC(=O)NS(=O)(=O)c2ccccc2OCCCl)n1,inactive
13,CCCN(CCC)c1c([N+](=O)[O-])cc(C(F)(F)F)c(N)c1[N+](=O)[O-],inactive
14,Cc1nn(C)c(Oc2ccccc2)c1C=NOCc1ccc(C(=O)OC(C)(C)C)cc1,inactive
15,C=CCOC(Cn1ccnc1)c1ccc(Cl)cc1Cl (stereo not given),inactive
16,CCCCOCCOCCOCc1cc2c(cc1CCC)OCO2,inactive
17,S=C([S-])NCCNC(=S)[S-].[Mn+2],inactive
18,CCOC(=O)C(C)Oc1ccc(Oc2nc3ccc(Cl)cc3o2)cc1 (stereo not given),inactive
19,O=C(Nc1ccc([N+](=O)[O-])cc1Cl)c1cc(Cl)ccc1O,inactive
20,CC(C)(c1ccc(O)cc1)c1ccc(O)cc1,inactive

row,Compound,outcome
1,c1ccc2[nH]c(-c3cscn3)nc2c1,inactive
2,COC(=O)c1cccc(C)c1S(=O)(=O)NC(=O)Nc1nc(OCC(F)(F)F)nc(N(C)C)n1,inactive
3,CN(C)C(=O)Nc1ccc(Cl)c(Cl)c1,inactive
4,CCCCC(CC)CN1C(=O)C2C3C=CC(C3)C2C1=O (stereo not given),inactive
5,CC1(C)C(C=C(Cl)Cl)C1C(=O)OCc1cccc(Oc2ccccc2)c1 (stereo not given),inactive
6,CSC(=O)c1cccc2nnsc12,inactive
7,CCSC(=O)N(CC(C)C)CC(C)C,inactive
8,COC(=O)c1ccc(I)cc1S(=O)(=O)NC(=O)Nc1nc(C)nc(OC)n1,inactive
9,C#CCOC(=O)[C@@H](C)Oc1ccc(Oc2ncc(Cl)cc2F)cc1,inactive
10,CCCN(CCC)C(=O)SCC,inactive
11,Oc1ccc(C(c2ccc(O)cc2)C(Cl)(Cl)Cl)cc1,inactive
12,COC(=O)CSc1cc(N=c2sc(=O)n3n2CCCC3)c(F)cc1Cl,inactive
13,COC(=O)c1ccccc1S(=O)(=O)NC(=O)Nc1nc(OC(F)F)cc(OC(F)F)n1,inactive
14,OB(O)O,inactive
15,CCN(Cc1c(F)cccc1Cl)c1c([N+](=O)[O-])cc(C(F)(F)F)cc1[N+](=O)[O-],inactive
16,COc1c(Cl)ccc(Cl)c1C(=O)O,inactive
17,CCCCCOC(=O)COc1cc(N2C(=O)C3=C(CCCC3)C2=O)c(F)cc1Cl,inactive
18,CCCCC(CC)COC(=O)c1ccccc1C(=O)O (stereo not given),inactive
19,COC(=O)c1ccc(CNS(C)(=O)=O)cc1S(=O)(=O)NC(=O)Nc1nc(OC)cc(OC)n1,inactive
20,CCC(O)=C1C(=O)CC(C(=O)O)CC1=O (stereo not given),inactive
